Outcome and AC50 data for three compounds are collected here from PubChem BioAssay (EPA / NIEHS).

Holding throughout (conditions): mRNA level, 48 h; actives raise or lower the signal
Read-out in test [1]: JUN Transcription Factor, JUN (gene 3725)
Briefly: LTEA_HepaRG_JUN: Life Technologies and Expression Analysis (LTEA) Assay for JUN Transcription Factor using HepaRG (AID 2283513). The procedure, abridged:
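Differentiated HepaRG cells were exposed to chemicals for 48 h in serum-free induction medium, 8 concentrations from 100 uM in half-log steps, 0.5% DMSO vehicle, in duplicate. JUN mRNA was quantified by TaqMan qRT-PCR, normalized to ACTB, GAPDH, POLR2A.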

Read-out in test [2]: Lipase C (LIPC), LIPC (gene 3990)
The test is described as follows: LTEA_HepaRG_LIPC: Life Technologies and Expression Analysis (LTEA) Assay for Lipase C (LIPC) using HepaRG (AID 2283514). The procedure, abridged: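 Differentiated human HepaRG cells in serum-free induction medium were exposed in duplicate for 48 h to eight concentrations (top 100 uM, half-log steps, 0.5% DMSO). LIPC mRNA was quantified by TaqMan qRT-PCR, normalized to ACTB, GAPDH and POLR2A, with bidirectional fitting versus DMSO.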

Read-out in test [3]: Lipoprotein lipase (LPL), LPL (gene 4023)
The test is described as follows: LTEA_HepaRG_LPL: Life Technologies and Expression Analysis (LTEA) Assay for Lipoprotein lipase (LPL) using HepaRG (AID 2283515). The procedure, abridged:
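Differentiated human HepaRG cells in serum-free induction medium were exposed in duplicate for 48 h to eight half-log concentrations (top 100 uM) in 0.5% DMSO. LPL mRNA was quantified by TaqMan qRT-PCR, normalized to ACTB, GAPDH and POLR2A.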

Read-out in test [4]: MicroRNA 122 (MIR122), gene 406906
Briefly: LTEA_HepaRG_MIR122: Life Technologies and Expression Analysis (LTEA) Assay for MicroRNA 122 (MIR122) using HepaRG (AID 2283516). Further: the transcript read is the microRNA miR-122. The procedure, abridged:
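Differentiated human HepaRG cells were exposed 48 h in serum-free induction medium to eight half-log concentrations (top 100 uM, 0.5% DMSO). Transcript level was measured by TaqMan qRT-PCR, normalized to ACTB, GAPDH and POLR2A, and fitted bidirectionally versus DMSO.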

Read-out in test [5]: matrix metalloproteinase-10 (MMP10), MMP10 (gene 4319)
Briefly: LTEA_HepaRG_MMP10: Life Technologies and Expression Analysis (LTEA) Assay for matrix metalloproteinase-10 (MMP10) using HepaRG (AID 2283517). The procedure, abridged: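 HepaRG, collagen I, ~100,000 cells/well; serum-free induction medium; 48 h exposure, duplicate, 8-pt half-log to 100 uM, 0.5% DMSO. Readout: TaqMan qRT-PCR, normalized to ACTB/GAPDH/POLR2A; bidirectional fit vs DMSO.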

Read-out in a further test: MYC, MYC (gene 4609)
Briefly: LTEA_HepaRG_MYC: Life Technologies and Expression Analysis (LTEA) Assay for MYC using HepaRG (AID 2283518). In outline:
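Expression changes were scored by TaqMan qRT-PCR with ACTB, GAPDH and POLR2A normalization. Cultures in serum-free induction medium received duplicate 8-point concentration series, highest 100 uM, for 48 h; DMSO (0.5%) served as baseline.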

Read-out in test [6]: matrix metalloproteinase-3 (MMP3), MMP3 (gene 4314)
Briefly: LTEA_HepaRG_MMP3: Life Technologies and Expression Analysis (LTEA) Assay for matrix metalloproteinase-3 (MMP3) using HepaRG (AID 2283519). In outline:
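Differentiated human HepaRG cells, plated 48 h on collagen I, were exposed in duplicate for 48 h in serum-free induction medium to eight half-log concentrations up to 100 uM in 0.5% DMSO. MMP3 mRNA was quantified by TaqMan qRT-PCR, normalised to ACTB, GAPDH and POLR2A.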

Read-out in test [7]: Paternally Expressed 10 (PEG10), PEG10 (gene 23089)
The test is described as follows: LTEA_HepaRG_PEG10: Life Technologies and Expression Analysis (LTEA) Assay for Paternally Expressed 10 (PEG10) using HepaRG (AID 2283520). In outline:
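Differentiated HepaRG cells, plated 48 h then switched to serum-free induction medium, were exposed in duplicate for 48 h to eight half-log concentrations topping at 100 uM in 0.5% DMSO. PEG10 mRNA was quantified by TaqMan qRT-PCR, normalised to ACTB, GAPDH and POLR2A.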

Read-out in test [8]: Nuclear factor NF-kappa-B p105 subunit (Homo sapiens) (UniProt P19838)
Briefly: LTEA_HepaRG_NFKB1: Life Technologies and Expression Analysis (LTEA) Assay for Nuclear Factor Kappa B Subunit 1 (NFKB1) using HepaRG (AID 2283521).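 Further: TaqMan qRT-PCR transcript normalised to ACTB GAPDH and POLR2A housekeeping genes.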 In outline:
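Human HepaRG cells receive eight half-log concentrations, highest 100 uM, for 48 h. NFKB1 expression is then quantified by qRT-PCR and analysed for up- or down-regulation relative to 0.5% DMSO vehicle.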

Read-out in test [9]: Protein phosphatase 2A (PPP2R4), PTPA (gene 5524)
The test is described as follows: LTEA_HepaRG_PPP2R4: Life Technologies and Expression Analysis (LTEA) Assay for Protein phosphatase 2A (PPP2R4) using HepaRG (AID 2283522). The procedure, abridged:
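Differentiated HepaRG cells in serum-free induction medium were exposed in duplicate for 48 h to eight concentrations, top 100 uM with half-log dilutions, in 0.5% DMSO. PPP2R4 mRNA was quantified by TaqMan qRT-PCR, normalized to ACTB, GAPDH and POLR2A.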

Read-out in test [10]: Phosphatase and tensin (PTEN), PTEN (gene 5728)
The test is described as follows: LTEA_HepaRG_PTEN: Life Technologies and Expression Analysis (LTEA) Assay for Phosphatase and tensin (PTEN) using HepaRG (AID 2283523). In outline:
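Differentiated human HepaRG cells, plated 48 h then switched to serum-free induction medium, were exposed in duplicate for 48 h to eight half-log concentrations up to 100 uM in 0.5% DMSO. PTEN mRNA measured by TaqMan qRT-PCR, normalized to ACTB/GAPDH/POLR2A, bidirectional fit versus DMSO.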

Read-out in test [11]: solute carrier (SLC22A1), SLC22A1 (gene 6580)
Briefly: LTEA_HepaRG_SLC22A1: Life Technologies and Expression Analysis (LTEA) Assay for solute carrier (SLC22A1) using HepaRG (AID 2283524). In outline: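 Human HepaRG cells were plated 48 h, switched to serum-free induction medium, then exposed in duplicate for 48 h to 8-point half-log series from 100 uM in 0.5% DMSO. SLC22A1 mRNA measured by qRT-PCR, normalized to ACTB/GAPDH/POLR2A, fitted bidirectionally versus DMSO.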

Read-out in test [12]: Pyruvate Dehydrogenase Kinase 4 (PDK4), PDK4 (gene 5166)
Briefly: LTEA_HepaRG_PDK4: Life Technologies and Expression Analysis (LTEA) Assay for Pyruvate Dehydrogenase Kinase 4 (PDK4) using HepaRG (AID 2283525). In outline: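 Differentiated human HepaRG cells, pre-cultured 48 h, were exposed in duplicate for 48 h in serum-free induction medium to eight half-log concentrations up to 100 uM in 0.5% DMSO. PDK4 mRNA was quantified by qRT-PCR, normalized to ACTB, GAPDH and POLR2A, bidirectional fitting versus DMSO.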

Read-out in test [13]: NAD(P)H dehydrogenase [quinone] 1 (NQO1), NQO1 (gene 1728)
The test is described as follows: LTEA_HepaRG_NQO1: Life Technologies and Expression Analysis (LTEA) Assay for NAD(P)H dehydrogenase [quinone] 1 (NQO1) using HepaRG (AID 2283526). In outline:
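Differentiated HepaRG cells, plated 48 h and then switched to serum-free induction medium, were exposed in duplicate for 48 h to 8-point half-log concentrations up to 100 uM in 0.5% DMSO. mRNA measured by qRT-PCR, normalized to ACTB, GAPDH, POLR2A; bidirectional fit versus DMSO.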

Read-out in test [14]: Nuclear factor erythroid 2-related factor 2 (Homo sapiens) (UniProt Q16236)
Briefly: LTEA_HepaRG_NFE2L2: Life Technologies and Expression Analysis (LTEA) Assay for Nuclear factor erythroid 2-related factor 2 (NFE2L2) Transcription Factor using HepaRG (AID 2283527).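 On Outcome: TaqMan qRT-PCR transcript level normalised to ACTB GAPDH and POLR2A housekeeping genes.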 In outline: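 Differentiated human HepaRG cells in serum-free induction medium were exposed for 48 h to eight concentrations (top 100 uM, half-log dilutions, 0.5% DMSO), in duplicate. NFE2L2 mRNA was quantified by TaqMan qRT-PCR, normalized to ACTB, GAPDH and POLR2A, with bidirectional fitting versus DMSO.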

Read-out in test [15]: succinate dehydrogenase complex iron sulfur subunit B (SDHB), SDHB (gene 6390)
The test is described as follows: LTEA_HepaRG_SDHB: Life Technologies and Expression Analysis (LTEA) Assay for succinate dehydrogenase complex iron sulfur subunit B (SDHB) using HepaRG (AID 2283528). The procedure, abridged: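 A human HepaRG culture in serum-free induction medium received test chemicals for 48 h over an eight-point range capped at 100 uM. SDHB expression change was quantified by qRT-PCR.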

Read-out in test [16]: Signal transducer and activator of transcription 3 (Homo sapiens) (UniProt P40763)
Briefly: LTEA_HepaRG_STAT3: Life Technologies and Expression Analysis (LTEA) Assay for Signal transducer and activator of transcription (STAT3) using HepaRG (AID 2283529). The procedure, abridged:
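Differentiated human HepaRG cells in serum-free induction medium were exposed in duplicate for 48 h to eight half-log concentrations up to 100 uM in 0.5% DMSO. STAT3 mRNA was quantified by TaqMan qRT-PCR, normalized to ACTB, GAPDH and POLR2A, and fitted bidirectionally against DMSO.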

Read-out in test [17]: solute carrier (SLCO1B1), SLCO1B1 (gene 10599)
The test is described as follows: LTEA_HepaRG_SLCO1B1: Life Technologies and Expression Analysis (LTEA) Assay for solute carrier (SLCO1B1) using HepaRG (AID 2283530). In outline:
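Human HepaRG cultures treated for 48 h with an eight-concentration half-log series topping at 100 uM; SLCO1B1 measured by qRT-PCR and fitted bidirectionally relative to DMSO.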

Read-out in test [18]: Transforming Growth Factor (TGFA), TGFA (gene 7039)
Briefly: LTEA_HepaRG_TGFA: Life Technologies and Expression Analysis (LTEA) Assay for Transforming Growth Factor (TGFA) using HepaRG (AID 2283532). In outline: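 Differentiated human HepaRG cells, plated 48 h then switched to serum-free induction medium, were exposed in duplicate for 48 h to 8-point half-log series from 100 uM in 0.5% DMSO. TGFA mRNA measured by qRT-PCR, normalized to ACTB/GAPDH/POLR2A, bidirectional fit versus DMSO.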

Read-out in test [19]: sulfotransferase 2A1 (SULT2A1), SULT2A1 (gene 6822)
Briefly: LTEA_HepaRG_SULT2A1: Life Technologies and Expression Analysis (LTEA) Assay for sulfotransferase 2A1 (SULT2A1) using HepaRG (AID 2283531). The procedure, abridged: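 Gene-expression endpoint in a human liver cell line: SULT2A1 mRNA change after 48 h chemical treatment, curves fitted in both directions relative to 0.5% DMSO vehicle. Concentrations spanned eight half-log steps from 100 uM.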

Calls of active or inactive are those of the source. How the source made its calls: active means hit-call score of the fitted dose curve at least 0.9, where 1 is the maximum; inactive means score below 0.9.

Sequence of Signal transducer and activator of transcription 3 (Homo sapiens) (P40763 whole entry, looked up): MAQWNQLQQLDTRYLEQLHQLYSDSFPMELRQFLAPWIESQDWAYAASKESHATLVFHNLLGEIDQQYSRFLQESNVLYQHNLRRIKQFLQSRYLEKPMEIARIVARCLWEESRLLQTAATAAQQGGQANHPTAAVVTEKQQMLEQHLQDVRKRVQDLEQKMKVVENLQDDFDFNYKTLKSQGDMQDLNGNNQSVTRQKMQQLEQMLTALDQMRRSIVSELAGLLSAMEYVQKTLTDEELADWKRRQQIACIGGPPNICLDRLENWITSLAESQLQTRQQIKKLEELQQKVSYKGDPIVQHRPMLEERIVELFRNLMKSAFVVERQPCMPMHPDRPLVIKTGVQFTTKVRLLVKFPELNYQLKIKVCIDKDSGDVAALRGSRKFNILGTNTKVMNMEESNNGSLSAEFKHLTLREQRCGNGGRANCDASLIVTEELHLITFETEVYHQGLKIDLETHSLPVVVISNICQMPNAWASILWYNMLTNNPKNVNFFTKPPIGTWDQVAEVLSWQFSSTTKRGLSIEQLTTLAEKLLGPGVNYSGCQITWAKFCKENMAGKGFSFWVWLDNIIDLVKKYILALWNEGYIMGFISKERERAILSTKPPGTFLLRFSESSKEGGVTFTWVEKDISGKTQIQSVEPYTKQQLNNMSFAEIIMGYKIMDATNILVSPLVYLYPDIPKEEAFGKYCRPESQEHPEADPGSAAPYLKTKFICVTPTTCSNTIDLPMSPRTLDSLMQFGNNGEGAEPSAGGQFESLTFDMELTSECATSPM
Sequence of Nuclear factor erythroid 2-related factor 2 (Homo sapiens) (Q16236 whole entry, looked up): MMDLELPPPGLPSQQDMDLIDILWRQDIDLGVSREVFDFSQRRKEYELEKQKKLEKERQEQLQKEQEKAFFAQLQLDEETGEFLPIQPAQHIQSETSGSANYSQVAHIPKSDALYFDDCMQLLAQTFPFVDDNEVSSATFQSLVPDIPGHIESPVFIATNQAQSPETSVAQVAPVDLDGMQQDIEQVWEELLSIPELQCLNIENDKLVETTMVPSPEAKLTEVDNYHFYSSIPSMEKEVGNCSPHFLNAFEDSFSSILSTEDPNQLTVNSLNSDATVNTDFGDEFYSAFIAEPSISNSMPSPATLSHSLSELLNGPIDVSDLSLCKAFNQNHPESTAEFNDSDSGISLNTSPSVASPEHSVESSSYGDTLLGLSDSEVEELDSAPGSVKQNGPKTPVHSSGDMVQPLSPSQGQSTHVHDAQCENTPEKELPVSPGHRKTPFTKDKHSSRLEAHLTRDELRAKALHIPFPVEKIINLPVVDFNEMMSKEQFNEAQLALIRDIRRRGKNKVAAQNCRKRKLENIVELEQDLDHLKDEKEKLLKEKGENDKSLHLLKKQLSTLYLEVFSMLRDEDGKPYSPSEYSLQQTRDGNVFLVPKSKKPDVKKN
Sequence of Nuclear factor NF-kappa-B p105 subunit (Homo sapiens) (P19838 whole entry, looked up): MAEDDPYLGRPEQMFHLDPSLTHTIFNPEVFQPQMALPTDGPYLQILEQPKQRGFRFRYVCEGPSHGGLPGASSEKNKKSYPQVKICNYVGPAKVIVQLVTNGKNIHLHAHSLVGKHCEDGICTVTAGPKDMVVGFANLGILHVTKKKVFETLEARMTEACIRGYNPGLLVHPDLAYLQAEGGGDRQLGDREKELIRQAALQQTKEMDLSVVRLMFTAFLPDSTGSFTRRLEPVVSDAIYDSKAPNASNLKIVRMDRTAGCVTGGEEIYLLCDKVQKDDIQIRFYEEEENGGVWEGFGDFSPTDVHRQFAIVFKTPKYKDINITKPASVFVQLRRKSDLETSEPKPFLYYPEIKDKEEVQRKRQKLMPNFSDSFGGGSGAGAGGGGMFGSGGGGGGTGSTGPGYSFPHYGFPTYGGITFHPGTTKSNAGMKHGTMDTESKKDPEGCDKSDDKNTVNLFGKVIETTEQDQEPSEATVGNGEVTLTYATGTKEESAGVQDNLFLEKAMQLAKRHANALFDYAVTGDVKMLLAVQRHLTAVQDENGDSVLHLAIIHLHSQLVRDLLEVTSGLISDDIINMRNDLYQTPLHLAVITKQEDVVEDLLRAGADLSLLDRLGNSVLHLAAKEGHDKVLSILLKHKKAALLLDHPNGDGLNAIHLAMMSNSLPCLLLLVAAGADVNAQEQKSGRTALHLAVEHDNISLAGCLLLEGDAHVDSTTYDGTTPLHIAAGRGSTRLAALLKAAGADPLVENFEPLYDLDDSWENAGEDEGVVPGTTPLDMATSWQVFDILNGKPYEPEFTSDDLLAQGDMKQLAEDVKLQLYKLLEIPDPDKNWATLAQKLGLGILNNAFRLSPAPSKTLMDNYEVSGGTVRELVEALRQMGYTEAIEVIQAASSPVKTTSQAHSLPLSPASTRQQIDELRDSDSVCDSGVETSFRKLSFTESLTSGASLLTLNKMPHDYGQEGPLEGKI

For `COc1ccc(-n2nc(C(F)F)cc2-c2ccc(S(C)=O)cc2)cc1` (centres undefined), the outcome in [1] was “inactive”; in test [2] it was “inactive”; in [4] it was “inactive”; in test [5] it was “inactive”; in the test with MYC, MYC (gene 4609) it was “inactive”; in test [6], “inactive”. The compound was classed as inactive in [7], in test [8], in [9], in test [10], in test [11] and in test [12]. In addition, the call in test [13], in [14], in test [15], in test [16], in [17] and in [18] was inactive. Moreover, in test [3], the AC50 (as a rule, the concentration at which the activity in the assay is half-maximal) is 31.1 µM (active).

As to `Cn1c(=O)c2c(ncn2C)n(C)c1=O`, the outcome in [1] is “inactive”; in test [2], “inactive”; in test [3] it was “inactive”; in [4], “inactive”; in test [5], “inactive”; in the test with MYC, MYC (gene 4609), “inactive”. The compound was classed as inactive in test [7], in [9], in test [10], in test [11], in test [12] and in [13]. The outcome in [14], in test [15], in [16], in test [17], in test [19] and in test [18] was inactive.

As for `O=P(OC(CCl)CCl)(OC(CCl)CCl)OC(CCl)CCl`, the call in test [1], in [5], in test [10], in test [12], in test [13] and in [16] was inactive. The half-maximal activity concentration (AC50) in test [2] is 65.3 µM (active); in test [3] it was 91.3 µM (active); in test [4], 59.6 µM (active); with MYC, MYC (gene 4609) it was 82.9 µM (active); in [7] it was 12.7 µM (active); in test [9], 85.3 µM (active). Further, the AC50 in test [11] was 75.2 µM (active); in [14] it was 83 µM (active); in test [15], 85 µM (active); in [17], 50 µM (active); in [18], 83.3 µM (active).
